# From PubChem BioAssay (NCI)
# Compounds without any hit were thinned out: in the full panel of roughly 83,000, 20% have a hit.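 Note: values are percent growth. 100 is the growth of untreated cells, values between 100 and 0 indicate rising inhibition; between -100 and 0 indicates cell death.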 Values without a mark were called inactive. Activity calls are given as the source filed them.
# Test system: UACC-62 melanoma
# Assay: NCI-60 one-dose screen, 48 h (100 = growth as untreated, 0 = no growth, -100 = all killed)
# Details: 10 µM
# Description: Growth inhibition of the UACC-62 human tumor cell line is measured as a screen for anti-cancer activity. Cells are grown in 96 well plates and exposed to the test compound for 48 hours. Compounds are tested at a single concentration, which is 10^-5 M for most compounds. The reported endpoint is percent growth (GI% or GIPRCNT), where numbers from 0 - 100% represent growth inhibition, and numbers from -100% - 0 represent cell death. For example, a value of 40 represents 60% growth inhibition. A value of 0 means no net growth occurred over the course of the experiment. A value of -40 indicates 40% of cells at the beginning of the experiment died by the end of the experiment. A value of -100 means all cells are dead at the end of the experiment.
# NCI-60 Human Tumor Cell Lines Screen was performed using the standard one-dose NCI protocol, which is described in more detail at https://dtp.cancer.gov/discovery_development/nci-60/default.htm.
# Compounds with GIPRCNT values below 10 were considered active. Activity score was based on GIPRCNT using the following formula: […]
# Score is 0 for GIPRCNT values of 100 or above, 50 for GIPRCNT values of 0, and 100 for GIPRCNT values of -100.
row,Structure (SMILES),growth
1,Cc1ccc(NS(=O)(=O)c2ccccc2)c(NS(=O)(=O)c2ccccc2)c1,87.9%
2,O=C(NC1CCN(Cc2ccccc2)CC1)c1cc(-c2ccncc2)nc2ccc(Cl)cc12,7.85% (active)
3,CC(C)CCN(CCCNc1c2c(nc3cc(Cl)ccc13)CCCC2)CCC(C)C,82.8%
4,COc1ccc(-c2nnc(COc3ccc(NC(=O)Nc4ccccc4)cc3F)o2)cc1,78%
5,CNC(=O)c1cc(Oc2ccc(NC(=O)Nc3ccc(Cl)c(OC(C)C)c3)c(F)c2)ccn1,34.2%
6,O=C1/C(=C/c2ccc(O)cc2)Oc2ccc(Cl)cc21,82.5%
7,O=C(Cn1ccc(=O)[nH]c1=O)c1ccc([N+](=O)[O-])o1,87%
8,O=[N+]([O-])c1ccc(-c2nc(-c3ccccc3)c(-c3ccccc3)n2-c2ccccc2)cc1,30.9%
9,Cc1cc2cc3c(=O)[nH]c(=O)cc-3n(CC(O)C(O)C(O)CO)c2cc1C (stereo not given),112%
10,Nc1ccc2c(c1)Cc1cc(N)c(Cl)cc1-2,83.9%
11,CC(=O)Oc1ccc(C2=Cc3ccc(OC(C)=O)cc3OC2C)cc1 (stereo not given),45%
12,COc1ccc(-c2nc(NC(=O)CS(=O)(=O)c3ccc(F)cc3)sc2C)cc1,74.9%
13,CC1(C)Cc2c(cn(Cc3ccccc3)c2-c2ccccc2)-c2oncc21,86.7%
14,CCC(O)c1ccc(Br)cc1NC(=O)c1cccc(Cl)c1 (stereo not given),-27.5% (active)
15,Cc1ccc(S(=O)(=O)Oc2ccccc2-c2ccccc2)cc1,37.1%
16,COc1ccc(C2=NNC(c3sc(Cl)nc3Cl)C2)cc1 (stereo not given),96%
17,CCN1CCN(c2nc(NNC(=O)c3cccc(OC)c3)nc(N3CCN(C(c4ccccc4)c4ccccc4)CC3)n2)CC1,73.5%
18,Cc1nnc2c3nnc(-c4ccc(Cl)cc4)n3c3ccccc3n12,97.7%
19,COc1cc(CSc2nc3ccc(C)cc3c(=O)n2-c2ccccc2)cc(OC)c1OC,20.8%
20,Cc1ccc([P+](Cc2ccc([N+](=O)[O-])cc2)(c2ccc(C)cc2)c2ccc(C)cc2)cc1,-0.637% (active)

row,Structure (SMILES),growth
1,CCOC(=O)c1sc(NC(=O)c2cc(OC)c(OC)c(OC)c2)nc1C,88.5%
2,CCCOCC(O)CNCCN (stereo not given),101%
3,NC1CCC(Nc2nc(NCc3ccc(-c4ccco4)nc3)c3ncn(C4CCCC4)c3n2)CC1 (stereo not given),-31% (active)
4,CCCCCCCC/C=C/CCCCCCCCC1=NCCN1CCO,90.5%
5,COc1ccc(/C(CS(=O)(=O)c2ccccc2)=N\O)cc1,95.1%
6,CCCCCCN=C(N)CCCCCCCCCCC(N)=NCCCCCC,40.9%
7,Cc1cc(O)c(C2=NN(c3ccc(S(N)(=O)=O)cc3)C(c3ccc(N(C)C)cc3)C2)c(C)c1Cl (stereo not given),64.8%
8,Cc1ccc2c(c1)-c1cc(C)nn1-c1ccc(C#N)cc1O2,52.4%
9,O/N=C1\CCC2CCCCC2C1 (stereo not given),106%
10,COc1c(-c2c3sc(=O)[nH]c3nc3c2c(=O)[nH]n3C(C)C)cc2c(c1OC)OCO2,99.4%
11,COC(=O)[C@]12CC[C@@H](C)[C@H](C)[C@@H]1C1=CC[C@@H]3[C@@]4(C)C[C@@H](O)[C@H](O)[C@@](C)(CO)[C@@H]4[C@H](O)C[C@@]3(C)[C@]1(C)CC2,-64% (active)
12,O=[N+]([O-])c1ccc2c(c1)Cc1cc(I)ccc1-2,108%
13,COc1ccc(-c2nnc(COc3ccc(NC(=O)Nc4cccc(C(F)(F)F)c4)cc3F)o2)cc1,17.1%
14,CC(=O)c1ccc(NCn2nc(-c3ccc(Cl)cc3)oc2=S)cc1,93.3%
15,O=C/C=C/c1ccc([N+](=O)[O-])cc1Cl,96.5%
16,O=C(Nc1ccc(Oc2ccc(Nc3nc4ccccc4s3)cc2)cc1)Nc1ccc(Cl)c(Cl)c1,21.1%
17,O=C(Nc1ccc(CN2CCOCC2)cc1)c1ccc(-c2cc(Cl)ccc2Cl)o1,-56.1% (active)
18,CC(C)/C=N/NC(N)=S,97.3%
19,CCc1nn2c(-c3cc(OC)c(OC)c(OC)c3)c(-c3cc(OC)c(OC)c(OC)c3)nc2s1,63.1%
20,Fc1ccc2[nH]c3c(NCCCN4CCOCC4)ncnc3c2c1,92.3%
